Data on 14 compounds can be found in PubChem BioAssay AID624481 (The Scripps Research Institute Molecular Screening Center, 2012).

As a reminder, the inhibition is the drop in the measured response relative to a control, in per cent.

Unmarked numbers belong to inactive results. Activity calls are given as the source filed them. No stated cut-off is given here; in the data, active means inhibition above about 50%; inactive means the rest.

Prolyl endopeptidase-like (Mus musculus), sequence (Q8C167 whole entry, looked up): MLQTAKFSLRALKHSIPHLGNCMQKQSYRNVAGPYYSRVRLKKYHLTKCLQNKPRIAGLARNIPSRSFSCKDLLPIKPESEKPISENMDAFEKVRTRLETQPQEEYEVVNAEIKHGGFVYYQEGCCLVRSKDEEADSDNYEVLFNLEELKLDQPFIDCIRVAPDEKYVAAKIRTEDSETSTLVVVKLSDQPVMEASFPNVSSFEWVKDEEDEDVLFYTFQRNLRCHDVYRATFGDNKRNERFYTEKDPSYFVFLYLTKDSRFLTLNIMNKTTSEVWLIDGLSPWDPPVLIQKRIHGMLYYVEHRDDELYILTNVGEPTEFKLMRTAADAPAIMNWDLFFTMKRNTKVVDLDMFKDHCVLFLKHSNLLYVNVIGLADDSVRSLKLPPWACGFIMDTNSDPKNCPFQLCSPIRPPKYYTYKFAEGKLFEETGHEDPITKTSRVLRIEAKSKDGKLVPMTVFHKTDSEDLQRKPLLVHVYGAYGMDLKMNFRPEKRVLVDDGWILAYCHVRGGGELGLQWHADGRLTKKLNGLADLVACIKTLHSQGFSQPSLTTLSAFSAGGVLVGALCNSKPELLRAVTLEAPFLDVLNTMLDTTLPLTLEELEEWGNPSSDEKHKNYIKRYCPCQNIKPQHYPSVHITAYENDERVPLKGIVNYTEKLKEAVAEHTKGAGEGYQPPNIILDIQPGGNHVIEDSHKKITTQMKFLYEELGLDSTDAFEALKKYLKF

This test has as its target Prolyl endopeptidase-like (Mus musculus) (UniProt Q8C167). Briefly: mouse PREPL enzyme inhibition by screening hits – biochemical, gel-based competitive ABPP, fluorescence, HTS hits, PREPL inhibitor project (AID 624481). The conditions noted are these: purified mouse PREPL, at 20 µM, hits give high values.
Take `C=CCn1c(O)c(C(CC)=NCc2ccc3c(c2)OCO3)c(=O)[nH]c1=O`: the inhibition was 32%. With `COc1ccc2[nH]c(C)c(CCNCc3cn(C)c4ccccc34)c2c1`, the inhibition was 16%.

With `CC(C)Cc1[nH]c(=O)c(C#N)c2c1CCC2`, the inhibition is 57% (active). As to `C1=C(c2c[nH]c3ccccc23)CCNC1`, the inhibition was -17%. As for `Cc1ccc(CN2CCSc3ccc(C(=O)N4CCC5(CC4)OCCO5)cc32)cc1`, the inhibition was -8%. For `NC(N)=NN=Cc1ccc(N(c2ccccc2)c2ccccc2)cc1`, the inhibition was -64%. Then `Cc1ccc(C[n+]2c(-c3ccc(C)cc3)cc(-c3ccc(C)cc3)cc2-c2ccc(C)cc2)cc1`, with 1%; and `C=CCn1c(O)c(C(CC)=NCCc2c[nH]c3ccccc23)c(=O)[nH]c1=O`, with 43%. The result for `COc1ccc2[nH]c(C)c(CCNCc3cc(OC)c4c(c3)OCO4)c2c1` reads -15%; that for `Brc1ccc(-[n+]2c(-c3ccccc3)cc(-c3ccccc3)cc2-c2ccccc2)cc1`, -32%. Then `O=C(c1ccc2c(c1)N(Cc1ccccc1)CCS2)N1CCC2(CC1)OCCO2`, with -19%; and `Clc1ccc(C[n+]2c(-c3ccccc3)cc(-c3ccccc3)cc2-c2ccccc2)cc1`, with -51%; and `O=C(c1ccc2c(c1)N(Cc1ccc(F)cc1)CCS2)N1CCC2(CC1)OCCO2`, with -13%. As to `CCOc1cccc(=NC2CCCCC2)c2c(C)[nH]c(C)c12`, the inhibition was 13%.
